Experimental findings from PubChem BioAssay (NCATS) are described below.

Test [1] is described as follows: qHTS profiling of the MIPE4 collection as inhibitors of Plasmodium falciparum (3D7) proliferation (AID 743344).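 Further: scaled between DMSO vehicle wells and 0.29 µM artemisinin as full inhibition.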 As to conditions: P. falciparum 3D7 in erythrocytes, SYBR Green DNA fluorescence, 72 h; at 28.5 µM unless noted. In short, it runs like this:
(§1)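 Parasite DNA was quantified by SYBR Green I fluorescence (ex 485, em 535 nm) after overnight lysis in saponin/Triton buffer at room temperature. Cultures at 0.3% parasitemia and 2.5% hematocrit were first exposed to compound for 72 h at 37 C; signals were normalised to artemisinin (0.29 uM) and vehicle wells.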

Test [2] in a line: qHTS profiling of the MIPE4 collection as inhibitors of Plasmodium falciparum (DD2) proliferation (AID 743345). The following applies: P. falciparum Dd2 in erythrocytes, SYBR Green DNA, 72 h; at 28.5 µM unless noted. In outline: as §1
The nature of test [3]: qHTS profiling of the MIPE4 collection as inhibitors of Plasmodium falciparum (DD2) proliferation (Rep 2) (AID 743346). The following applies: P. falciparum Dd2 in erythrocytes, SYBR Green DNA, 72 h; at 28.5 µM unless noted. In short, it runs like this:
as §1

Test [4] can be described thus: qHTS profiling of the MIPE4 collection as inhibitors of Plasmodium falciparum (HB3) proliferation (AID 743347).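 Further: plate controls were DMSO vehicle wells for no effect and artemisinin wells for full effect.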 The following applies: P. falciparum HB3 in erythrocytes, SYBR Green DNA, 72 h; at 28.5 µM unless noted. In short, it runs like this: as §1
Test [5] can be described thus: High-throughput drug toxicity screening in the BPDCN cell line Gen2.2 (AID 1224824).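 Further: cells exposed to compounds for 48 h before reading.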 As to conditions: Gen2.2 BPDCN cells; at 45.8 µM (top of the series) unless noted. In outline:
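Seed 500 exponentially growing Gen2.2 cells/well; add compounds by pin tool; incubate 48 h, 37 °C, 5% CO2; add CellTiter-Glo, 15 min RT; read luminescence. % activity vs DMSO (100%) and bortezomib (0%).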

Test [6] can be described thus: High-throughput drug toxicity screening in the BPDCN cell line Cal-1 (AID 1224825). As to conditions: Cal-1 BPDCN cell viability, qHTS; at 45.8 µM (top of the series) unless noted. In short, it runs like this: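 CellTiter-Glo luminescence after 48 h compound exposure; percent activity scaled with DMSO as 100% and bortezomib (9.2 uM final) as 0%. Cal-1 cells seeded at 500/well in RPMI, 10% FBS, no phenol red.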

Test [7] can be described thus: qHTS assay for measurement of the activity of small molecule inhibitors on Zika virus induced Caspase-3 activity in human iPSC derived neural progenitor cells (hNPCs) (AID 1224857; active means well fitted curve in the direction sought with a large enough effect; an effect the other way counts as inactive or inconclusive; further: % of control where 0% means no effect; nearly all actives have a fitted effect of over 65% in size). In short, it runs like this:
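Zika virus (2 FFU/cell) infection of human iPSC-derived NPCs, 6 h, following 1 h compound preincubation. Read-out: Caspase-Glo 3/7 luminescence.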

Test [8] in a line: qHTS assay for measurement of the activity of small molecule inhibitors on Zika virus induced Caspase-3 activity in human astrocytoma cells (AID 1224859; active means well fitted curve in the direction sought with a large enough effect; an effect the other way counts as inactive or inconclusive;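 further: plate controls were ZIKV-infected untreated cells for no effect and uninfected cells for full effect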). In outline: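 Caspase activation in ZIKV-infected SNB-19 cells (2 FFU/cell, 6 h) measured by Caspase-Glo 3/7 luminescence after 30 min RT; compound pre-incubated 1 h; normalised to uninfected and infected controls.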
Test [9] in a line: qHTS Screen of the MIPE 4.0 Collection Against Ewings Sarcoma (RDES) (AID 1259252; active means well fitted curve in the direction sought with a large enough effect; an effect the other way counts as inactive or inconclusive; further: nearly all actives have a fitted effect of over 35% in size; further: potency means the concentration at half of the fitted maximal effect). In outline:
(§2)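 Dose series incubated 48 h with cells in RPMI plus 5% FBS, glutamine and penicillin/streptomycin; cell viability then quantified via CellTiter-Glo.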

Test [10] in a line: qHTS Screen of the MIPE 4.0 Collection Against Ewings Sarcoma (TC71) (AID 1259253; active means well fitted curve in the direction sought with a large enough effect; an effect the other way counts as inactive or inconclusive; further: potency means the concentration at half of the fitted maximal effect; nearly all actives have a fitted effect of over 40% in size). In short, it runs like this: as §2
A short description of test [11]: qHTS Screen of the MIPE 4.0 Collection Against Ewings Sarcoma (TC32) (AID 1259256; active means well fitted curve in the direction sought with a large enough effect; an effect the other way counts as inactive or inconclusive; further: nearly all actives have a fitted effect of over 45% in size; further: potency means the concentration at half of the fitted maximal effect). In outline:
as §2

Test [12] in a line: qHTS profiling for inhibitors of Plasmodium falciparum (DD2) proliferation (AID 743323). The following applies: lower = more inhibition; at 28.7 µM (top of the series) unless noted. In outline:
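1536-well qHTS; infected RBCs 0.3% parasitemia/2.5% Hct final; cpd 72 h 37 C 5% CO2; lysis buffer + SYBR Green I, o/n RT dark; FI 485/535; norm. to 0.29 uM artemisinin and DMSO, plate-stack corrected.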

The nature of test [13]: qHTS profiling for inhibitors of Plasmodium falciparum (HB3) proliferation (AID 743324; active means well fitted curve in the direction sought with a large enough effect; an effect the other way counts as inactive or inconclusive;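 further: 100% = DMSO vehicle wells and 0% = artemisinin-treated control wells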). As to conditions: Plasmodium falciparum HB3 blood-stage proliferation; at 28.7 µM (top of the series) unless noted. In outline: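 SYBR Green fluorescence (485 ex/535 em) of lysed cultures, incubated overnight at room temperature in the dark, quantifies parasite DNA. Infected erythrocytes at 0.3% parasitemia and 2.5% hematocrit were exposed 72 h; values normalized to DMSO and 0.29 uM artemisinin controls.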

Molecules are shown by their SMILES. Records with an inconclusive call do not appear. Calls of active or inactive are those of the source. Unless noted, how the calls were made is not given here.

`Cc1ccc(NC(=O)c2cccc(N(C)C)c2)cc1NC(=O)c1ccc(O)cc1`: in test [1], the parasite growth, % of DMSO control turned out to be 35.6%. The compound also yielded a parasite growth remaining, % of DMSO control (lower = more inhibition) in test [2] of 87.3%. Also, the parasite growth, % of control (lower = inhibition) in [3] stood at 55.2%. The compound further gave a growth, % of control in [4] of 31.2%. For the same compound, in test [5], the cell viability, % of control (lower = more cytotoxic) stood at 81.9%. Besides, in [6], the viability (% of control) worked out at 5.55%. Further, the Potency result in [7] and in [8] was “inactive” throughout. For the same compound, the Potency in [9] is 0.118 µM (active); in test [10], 0.526 µM (active); in test [11], 1.05 µM (active).
In turn, `CCCCn1c(=O)n(Cc2ccccc2F)c(=O)c2[nH]c(Cc3ccc(NC(C)=O)cc3)nc21` had an activity, percent of control in test [12] of 63.7%. The compound further registered a remaining proliferation (% of control), lower = more inhibition in [13] of 30.8%. In addition, the parasite growth, % of DMSO control in [1] was 115%. This compound gave a parasite growth, % of control (lower = inhibition) in [3] of 43.7%. In [4], the growth, % of control was found to be 314%. For the same compound, the cell viability, % of control (lower = more cytotoxic) in [5] was 50.4%. In addition, in test [6], the viability (% of control) turned out to be 86%. The Potency entry in test [7], in test [8], in [9] and in [11] was “inactive” throughout. In addition, the Potency in test [10] was 20.9 µM (active).
In test [1], `CCC[C@H](N[C@@H](C)C(=O)N1[C@@H]2CCCC[C@H]2C[C@H]1C(=O)O)C(=O)OCC` displayed a parasite growth, % of DMSO control of 69%. The compound further registered a parasite growth remaining, % of DMSO control (lower = more inhibition) in test [2] of 77.5%. In test [3], this compound came in with a parasite growth, % of control (lower = inhibition) of 41.1%. In test [4], this compound showed a growth, % of control of 98.7%. In addition, in test [5], the cell viability, % of control (lower = more cytotoxic) stood at 64.1%. For the same compound, the viability (% of control) in test [6] amounted to 104%. Further, the Potency result in test [7], in test [8], in [9] and in test [11] was “inactive” throughout. Further, the Potency in [10] was 14.8 µM (active).
In [1], `CC=C1C2C=C(C)CC1(N)c1ccc(=O)[nH]c1C2` (stereo unspecified) had a parasite growth, % of DMSO control of 100%. The compound further yielded a parasite growth remaining, % of DMSO control (lower = more inhibition) in test [2] of 19.1%. For the same compound, the cell viability, % of control (lower = more cytotoxic) in test [5] came out at 164%. Also, the viability (% of control) in test [6] stood at 128%. Besides, the Potency result in [7], in test [8] and in [9] was “inactive” in each case. Moreover, the Potency in test [10] was 23.5 µM (active).
In test [1], `O=C(Nc1cccc(C(F)(F)F)c1)Nc1cc(S(=O)(=O)NC2CC2)ccc1-c1ccsc1` gave a parasite growth, % of DMSO control of 52.8%. In test [2], this compound registered a parasite growth remaining, % of DMSO control (lower = more inhibition) of 82.2%. In addition, the parasite growth, % of control (lower = inhibition) in [3] was 51.8%. This compound also came in with a growth, % of control in test [4] of 78.9%. The cell viability, % of control (lower = more cytotoxic) in [5] was determined as 316%. Further, the viability (% of control) in test [6] amounted to 68.8%. Further, the Potency result in test [7] and in [8] was “inactive” in each case. The Potency in test [9] is 20.9 µM (active); in [10] it was 20.9 µM (active); in test [11] it was 18.7 µM (active).
The compound `CC(C)N(CCCNC(=O)Nc1ccc(C(C)(C)C)cc1)C[C@H]1O[C@@H](n2cc(Br)c3c(N)ncnc32)[C@H](O)[C@H]1O` came in with a parasite growth, % of DMSO control in [1] of 5.02%. The compound also returned a parasite growth remaining, % of DMSO control (lower = more inhibition) in [2] of 7.13%. In addition, the parasite growth, % of control (lower = inhibition) in test [3] was 9.5%. Besides, the growth, % of control in test [4] is 7.54%. Further, in test [5], the cell viability, % of control (lower = more cytotoxic) came out at 116%. In test [6], the viability (% of control) was 61.2%. The Potency result in test [7] and in [8] was “inactive” each time. In addition, the results for the Potency in test [9], in [10] and in test [11] were 23.5 µM (active), 18.7 µM (active) and 20.9 µM (active), respectively.
Turning to `O=C(CC12CC3CC(CC(C3)C1)C2)Nc1cccc2nc(NCCNCCO)ccc12`, the parasite growth, % of DMSO control in [1] was found to be 4.99%. In addition, the parasite growth remaining, % of DMSO control (lower = more inhibition) in test [2] worked out at 13.2%. Also, the parasite growth, % of control (lower = inhibition) in [3] came out at 15.5%. Further, in [4], the growth, % of control was 4.24%. The cell viability, % of control (lower = more cytotoxic) in test [5] came out at 5.97%. For the same compound, in test [6], the viability (% of control) came out at 5.92%. For the same compound, the Potency entry in [7] and in test [8] was “inactive” each time. For the same compound, the Potency in [9] is 14.8 µM (active); in test [10] it was 7.43 µM (active); in test [11], 13.2 µM (active).
`O=C1Nc2ccc(I)cc2C1=Cc1cc(Br)c(O)c(Br)c1`: the parasite growth, % of DMSO control in test [1] was determined as 20.7%. Besides, the parasite growth remaining, % of DMSO control (lower = more inhibition) in test [2] came to 30.6%. Moreover, the parasite growth, % of control (lower = inhibition) in [3] was 32.9%. Besides, the growth, % of control in [4] was 17.7%. For the same compound, the cell viability, % of control (lower = more cytotoxic) in [5] amounted to 562%. Besides, in [6], the viability (% of control) amounted to 106%. Also, the Potency result in test [7] and in test [8] was “inactive” in each case. Also, the Potency in [9] was 18.7 µM (active); in test [10], 18.7 µM (active); in test [11], 20.9 µM (active).
